Out of some 240,000 compounds screened, about 20 (0.008%) were called active. About 1% were inconclusive and are not listed. A selection follows. Values without a mark were called inactive. The call rests on the fitted dose curve; in most records, active means well fitted inhibition curve with a large enough effect; inconclusive means small, poorly fitted or top-dose-only effect, or effect the other way; inactive means flat fitted curve, though single readings scatter.
biological target: Alpha-galactosidase A (Homo sapiens) (UniProt P06280); test: qHTS Assay for Inhibitors and Activators of Human alpha-Galactosidase From Spleen Homogenate; details: 4MU-alpha-Gal fluorescence, 40 min; series mostly up to 80 µM; activity change, negative = inhibition: at the top concentration;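 further: 0% = enzyme with vehicle and -100% = no enzyme basal signal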
Description: NIH Chemical Genomics Center [NCGC] NIH Molecular Libraries Probe Production Centers Network [MLPCN] MLPCN Grant: R03 MH084842-01 Assay Submitter (PI): Wei Zheng NCGC Assay Overview: Alpha-galactosidase is a homodimeric glycoprotein that hydrolyzes the terminal alpha-galactosyl moieties from glycolipids and glycoproteins. Deficiency of this enzyme results in Fabry Disease with progressive accumulation of globotriaosylceramide and other glycosphingolipids in vascular endothelial cells that causes renal failure, myocardial infarction and stroke, and premature death in patients. It has been reported that the improper folding and trafficking of alpha-galactosidase resulting from genetic mutations may account for a significant number of Fabry patients. […] We optimized this alpha-galactosidase assay in 1536-well plate format for identification of novel small molecule inhibitors or activators with structures other than the sugar analogs in order to develop new pharmacological chaperones. In particular, this assay is directed towards discovering compounds active in more natural setting, tissue homogenate, that may have been missed by screens of the purified enzyme under more stringent conditions.
NCGC Assay Protocol Summary: This is a fluorogenic enzyme assay with 4-methylumbelliferyl-alpha-D-galactopyranoside as the substrate and human spleen homogenate containing alpha-galactosidase as the enzyme preparation. Upon hydrolysis of this fluorogenic substrate, the resulting product, 4-methylumbelliferone (which excites at 365 nm and emits at 440 nm) can be detected by a fluorescence plate reader. Data were normalized to the controls for basal activity (without enzyme) and 100% activity (with enzyme). The AC50 values were determined from concentration-response data modeled with the standard Hill equation. Assay buffer: 50 mM citric acid (titrated with potassium phosphate to pH 5.0), 0.01% Tween-20 (pH 5.0 is an optimal condition for this enzyme assay) 1536-well assay protocol for the alpha-galactosidase from human spleen homogenate: (1) Add 2 ul/well spleen homogenate (1 ug) (2) Add 23 nL compounds in DMSO solution. The final titration was 0.5 nM to 58 uM. (3) Add 2 ul of substrate (1 mM final) (4) Incubate at 37C for 40 min (5) Add 2 ul stop solution (1M NaOH and 1M Glycine mixture, pH 10) (6) Detect the assay plate in a ViewLux plate reader (PerkinElmer) with Ex=365 nm and Em=440nm. Keywords: Alpha-galactosidase, Fabry Disease, pharmacological chaperone, chaperone therapy, high throughput screening, alpha- galactosidase inhibitor, MLSMR, MLSCN, NIH Roadmap, qHTS and NCGC

Chain of Alpha-galactosidase A (Homo sapiens) (P06280 32-429 limits assumed): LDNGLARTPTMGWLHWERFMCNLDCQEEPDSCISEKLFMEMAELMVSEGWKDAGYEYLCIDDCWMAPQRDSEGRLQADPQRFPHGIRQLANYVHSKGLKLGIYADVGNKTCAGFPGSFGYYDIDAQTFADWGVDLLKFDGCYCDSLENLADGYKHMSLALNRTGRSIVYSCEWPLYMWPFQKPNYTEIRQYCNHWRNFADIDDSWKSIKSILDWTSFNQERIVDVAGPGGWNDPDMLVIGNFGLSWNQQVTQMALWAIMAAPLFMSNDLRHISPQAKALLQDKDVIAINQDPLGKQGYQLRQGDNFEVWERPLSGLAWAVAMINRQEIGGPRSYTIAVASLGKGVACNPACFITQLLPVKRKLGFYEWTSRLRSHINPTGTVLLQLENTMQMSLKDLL

| SMILES | activity change, negative = inhibition |
| --- | --- |
| CSc1ccc(S(=O)(=O)Nc2cccc(F)c2)cc1 | 3.92% |
| COC(=O)c1ccc(C(NC(=O)OCc2ccccc2)/C(F)=C/[C@@H](C)C(=O)O)cc1 (stereo partly specified) | -4.12% |
| Cc1ccc(-c2csc(N(Cc3ccco3)C(=O)c3cccs3)n2)cc1 | 2.51% |
| O=C(Nc1cc(C(=O)Nc2ccc(S(=O)(=O)O)cc2)cc(C(=O)Nc2ccc(S(=O)(=O)O)cc2)c1)Nc1cc(C(=O)Nc2ccc(S(=O)(=O)O)cc2)cc(C(=O)Nc2ccc(S(=O)(=O)O)cc2)c1 | 3.78% |
| Cc1ccccc1OCCC(=O)OCC(=O)NC(C)c1ccccc1 (stereo unspecified) | 1.89% |
| CC[C@H](C)[C@H](NC(=O)[C@H](Cc1ccc(O)cc1)NC(=O)[C@@H](NC(=O)[C@H](CCCN=C(N)N)NC(=O)[C@@H](N)CC(=O)O)C(C)C)C(=O)N[C@@H](Cc1cnc[nH]1)C(=O)N1CCC[C@H]1C(=O)N[C@@H](Cc1ccccc1)C(=O)O | -0.483% |
| CC(=O)Nc1ccc(S(=O)(=O)N2N=NC3C2C2CC4C3(CN(C(=O)OC(C)(C)C)S4(=O)=O)O2)cc1 (stereo unspecified) | -1.71% |
| CSCCC(NC(=O)c1cc([N+](=O)[O-])cc([N+](=O)[O-])c1)c1nc2ccccc2[nH]1 (stereo unspecified) | 18.7% |
| CCOc1c2ccc(C(=O)NC3CCCc4ccccc43)cc2nn1CC (stereo unspecified) | 5.93% |
| Cc1cc(C)c(NC(=O)C[N+](C)(C)CC(O)COc2cccc3ccccc23)c(C)c1 (stereo unspecified) | -14% |
| CCOC(=O)Cc1csc(SCc2cc(=O)oc3cc(O)ccc23)n1 | 9.37% |
| CC1(C)CC(=O)c2cnc3nc4ccccc4n3c2C1 | 7.68% |
| COCC1CCCN(Cc2cn[nH]c2-c2cc3ccccc3o2)C1 (stereo unspecified) | -8.79% |
| Cc1cc(Cl)ccc1C(=O)C1CCCN(C(=O)CCN2CCCO2)C1 (stereo unspecified) | -13% |
| CC(C)Cn1c(N)c(C(=O)COC(=O)CN2C(=O)C3CC=CCC3C2=O)c(=O)n(C)c1=O (stereo unspecified) | 1.23% |
| O=C(NNc1ccccc1Cl)C(O)(c1cccc(C(F)(F)F)c1)c1cccc(C(F)(F)F)c1 | -3.52% |
| O=C(NCc1ccccn1)[C@]1(C(F)(F)F)C[C@H](CCc2ccccc2)CCCO1 | 2.9% |
| Cc1cccc(C)c1N1CCN(S(=O)(=O)N2CCCCC2)CC1 | 5.18% |
| Cc1cccc2nc(CSc3nc4[nH]ncc4c(=O)n3-c3cccc(Cl)c3)cc(=O)n12 | 5.01% |

| SMILES | activity change, negative = inhibition |
| --- | --- |
| N#Cc1ncc(C(F)(F)F)cc1Oc1cccnc1 | -18% |
| CNC(=O)[C@]1(C(F)(F)F)C[C@H](CCc2ccccc2)CCCO1 | -17.7% |
| COc1ccc(C[C@H](C(=O)O)N2C(=O)c3ccc(C(=O)O)cc3C2=O)cc1 | -9.39% |
| Cc1ccccc1N(C(=O)Cc1cccs1)C(C(=O)NC1CCCCC1)c1cn(C)nc1C (stereo unspecified) | -4.95% |
| C[C@@H]1O[C@@H](OC[C@H]2O[C@@H](Oc3cc(O)c4c(c3)O[C@H](c3ccc(O)c(O)c3)CC4=O)[C@H](O)[C@@H](O)[C@@H]2O)[C@H](O)[C@H](O)[C@H]1O | 3.44% |
| CCOC(=O)C1CCN(c2c(Nc3cc(C)cc(C)c3)c(=O)c2=O)CC1 | -0.907% |
| NC(=O)NC(=O)CSc1nc2cc([N+](=O)[O-])ccc2n1-c1cccc(C(F)(F)F)c1 | -1.63% |
| C[C@H]1CCC[C@@]2(C)CCCC[C@]12O | 2.2% |
| C=C1CCN(C(CC(C)C)C(=O)NCc2cc(OC)c(OC)c(OC)c2)S(=O)(=O)c2ccccc21 (stereo unspecified) | -16.2% |
| COc1ccc(C2/C=C\CN(Cc3ccco3)C(C)C(=O)N2Cc2ccc(F)cc2)cc1 (stereo unspecified) | 4.4% |
| COc1cc(C2OC(c3cc(OC)c(OC)c(OC)c3)C(C)C2C)cc(OC)c1OC (stereo unspecified) | 5.9% |
| COc1ccc(CN(C(=O)CSc2nnc(-c3ccc(OC)c(OC)c3)o2)c2ccc(F)cc2)cc1 | 10% |
| C=CCC(C)(O)c1ccco1 (stereo unspecified) | -6.7% |
| CCCCCNC(=O)c1cccnc1SCC(=O)Nc1ccccc1OC | -4.08% |
| CC1(C)CC(N2CCN(C(c3ccccc3)c3ccccc3)CC2)=CC(=[N+]2CCCCC2)C1 | 3.27% |
| COc1ccccc1C(=O)N1CCN=C1SCc1cccnc1 | 0.71% |
| O=C(NCCCn1ccnc1)c1cc(-c2ccccc2)on1 | -0.698% |
| C=C(C)C1CC=C(C)C(O)C1 (stereo unspecified) | inactive |
| C=CCN1c2ccccc2[C@]23C[C@@H](C(=O)OC)N(S(=O)(=O)c4ccc([N+](=O)[O-])cc4)C2=NC(C(=O)OC)=C(C(=O)OC)[C@H]13 | -4.05% [at 17.5 µM] |

| SMILES | activity change, negative = inhibition |
| --- | --- |
| [O-][n+]1onc2c1CCc1[nH]c(-c3ccccc3)nc1-2 | 1.23% |
| CC(=O)CC(c1ccccc1)C1C(=O)Oc2ccccc2C1=O (stereo unspecified) | -10.1% |
| Cc1nn(C)c(C(=O)NNC(=S)NC2CCCCC2)c1Cl | 2.34% |
| NCCCCC(N)C(=O)O (stereo unspecified) | 2.41% |
| Cn1c(SCC(=O)N/N=C/c2ccc(O)c(O)c2)nc2ccccc21 | 3.66% |
| O=c1cc(-c2ccc(O)cc2)oc2c([C@@H]3O[C@H](CO)[C@@H](O)[C@H](O)[C@H]3O)c(O)cc(O)c12 | -17.6% |
| CCN(CC)c1ccc(/C=N/NC(=O)c2cnccn2)c(O)c1 | -14.2% |
| O=C(NCCCO)/C(=C\C=C\c1ccccc1)NC(=O)c1ccccc1Cl | 1.56% |
| COc1ccc(/C=N/Nc2ncnc3sc4c(c23)CCCC4)cc1O | 4.96% |
| COc1ccccc1C1C(C#N)=C(N)Oc2c1c(-c1ccccc1)nn2-c1ccccc1 (stereo unspecified) | 6.59% |
| CC[C@H](C)[C@H](NC(=O)[C@@H](N)CCC(=O)O)C(=O)N[C@@H](CC(C)C)C(=O)N[C@@H](CC(=O)O)C(=O)N[C@H](C(=O)N1CCC[C@H]1C(=O)N[C@@H](CO)C(=O)N[C@H](C(=O)O)[C@@H](C)O)C(C)C | -4.11% |
| C[C@]1(C(=O)NCCc2c[nH]c3ccccc23)C=C[C@@H](Cc2ccccc2)N1C(=O)c1ccccc1 | inactive |
| CCC1(CC)C(=O)C2=C3C1[C@H](C(=O)OC)C=C(C(=O)OC)C[C@H]3[C@H]1C(=O)N(Cc3ccccc3)C(=O)[C@H]1[C@H]2C (stereo partly specified) | 6.6% |
| COc1ccc2c3c1O[C@H]1C[C@@H](O)C=C[C@@]31CCN(C)C2 | inactive |
| OCCNCc1cccc(OCc2ccccc2Cl)c1 | -3.03% |
| CC1=NN(C(=O)c2ccc(Br)cc2)C(O)(c2ccccc2)C1 (stereo unspecified) | 6.29% |
| Cc1ccc(-c2nn(CC(C)(C)C)c3ncnc(N)c23)cc1 | -4.25% |
| COc1ccc(-c2c(C)cc3oc(=O)cc(-c4ccccc4)c3c2C)cc1OC | 1.37% [at 119 µM] |

Reference: PubChem BioAssay AID2107 (National Center for Advancing Translational Sciences (NCATS), 2009)
